Measurements taken from PubChem BioAssay AID1645855 (Buhrlage Lab, Dana-Farber Cancer Institute and Novartis …, 2021).
Screen size: about 47,000 compounds; about 3,100 (6.6%) were called active. The full list was thinned out, with actives kept by preference. Unmarked numbers belong to inactive results. No stated cut-off is given here; in the data, active means inhibition above about 30%; inactive means the rest.

biological target: Ubiquitin carboxyl-terminal hydrolase 17-like protein 5 (Homo sapiens) (UniProt A8MUK1); assay: inhibitors of human USP17 deubiquitinase (AID 1645855); conditions: purified USP17, Ub-rhodamine cleavage fluorescence, 3 h; at 50 µM; hits give high values
Sequence (A8MUK1 whole entry, looked up): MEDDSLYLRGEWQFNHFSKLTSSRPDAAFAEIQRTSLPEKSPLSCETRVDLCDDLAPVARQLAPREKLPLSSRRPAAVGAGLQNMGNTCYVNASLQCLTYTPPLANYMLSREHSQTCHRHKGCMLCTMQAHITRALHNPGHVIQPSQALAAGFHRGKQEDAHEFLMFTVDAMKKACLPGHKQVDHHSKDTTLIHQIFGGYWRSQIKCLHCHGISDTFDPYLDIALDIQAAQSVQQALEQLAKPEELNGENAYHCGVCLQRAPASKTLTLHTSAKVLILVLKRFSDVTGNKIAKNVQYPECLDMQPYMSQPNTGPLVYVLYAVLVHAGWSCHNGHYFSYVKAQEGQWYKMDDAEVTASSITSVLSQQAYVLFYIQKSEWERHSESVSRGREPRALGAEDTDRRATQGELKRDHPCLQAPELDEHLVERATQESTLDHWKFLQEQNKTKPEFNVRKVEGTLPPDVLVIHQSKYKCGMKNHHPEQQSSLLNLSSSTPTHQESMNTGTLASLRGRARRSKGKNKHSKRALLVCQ

| SMILES | inhibition |
| --- | --- |
| Cc1ccc(NC(=O)Cc2sc(Nc3ccc(C)cc3)nc2O)cc1 | 58.2% (active) |
| CN1CCN(S(=O)(=O)c2cccc(C(=O)Nc3cccc(S(N)(=O)=O)c3)c2)CC1 | -6.3% |
| CC(=O)Nc1ccc(S(=O)(=O)NCCSc2ccc(C)cc2)cc1 | -12.3% |
| c1ccc(Nc2cc(CC3CCN(Cc4cnc[nH]4)CC3)ncn2)nc1 | -12.1% |
| CC(C)n1cnc(-c2cc(C(=O)NC3CC3)c3ccccn23)c1 | -51.2% |
| O=C1CNC(=O)N1CC(O)Cn1c2ccc(Br)cc2c2cc(Br)ccc21 (centres undefined) | 40.1% (active) |
| O=C(COC(=O)c1ccc2[nH]c3c(c2c1)CCCC3)Nc1ccc(N2CCOCC2)cc1 | 31% (active) |
| Fc1cccc(Nc2nc(-c3ccncc3)nc3c2CCC3)c1 | 48.8% (active) |
| CCn1cc(CN2C[C@@H](O)[C@H](NC(=O)c3ccccn3)C2)c(C)n1 | 12.4% |
| O=C(Nc1cc(Cl)ccc1F)c1cnc(-c2ccccc2)nc1-c1ccncc1 | -172% |
| COc1ccc(-c2ocnc2C(=O)NCc2ccc(OC)c(OC)c2)cc1 | -0.808% |
| Cc1cc(=O)oc2c(C)c(OC(C)C(=O)NCc3ccncc3)ccc12 (centres undefined) | -11.3% |
| Cc1ccc2c(c1)C(=O)NCC1(CCN(C(=O)c3cscn3)CC1)O2 | 0.0795% |
| Cc1nnc2c(NC(=O)Cc3cccc(C(F)(F)F)c3)cccn12 | -9.8% |
| CC(=O)c1cccc(NC(=O)c2cccc(-c3nc(-c4ccccc4)no3)c2)c1 | 1.73% |
| Cc1ccc(C(=O)N2CCCC(c3nnc(-c4ccccc4)o3)C2)cc1F (centres undefined) | -2.67% |
| O=C(Nc1ccccc1F)C1CCCN(c2nnc3ccccn23)C1 (centres undefined) | 4.67% |
| CCN(CC)c1ccc(NC(=O)Nc2ccc(OCc3ccccc3)cc2)cc1 | 7.88% |
| COc1ccc(-c2noc(C3(c4ccccc4)CCOCC3)n2)cc1 | 19.3% |
| CCOC(=O)c1c(S(=O)(=O)NCC(=O)Nc2ccc(C)cc2)c(C)n(C)c1C | -20.2% |
| COc1ccc(CCNc2ncnc3c2cnn3Cc2ccccc2)cc1OC | -18.7% |
| CNc1nc2c(c(=O)n1-c1ccccc1)CCN(S(C)(=O)=O)C2 | 4.69% |
| Cc1cccc(-c2nnc(-c3cccc(S(=O)(=O)N4CCCC4)c3)o2)c1 | 6.44% |

| SMILES | inhibition |
| --- | --- |
| COc1ccccc1Cn1cnc2c([nH]c3cc(OC)c(OC)cc32)c1=O | 58% (active) |
| CC1(C)Cc2cccc(OCC(=O)NCC(F)(F)F)c2O1 | 4.4% |
| Cc1nc2cc(C(=O)NCc3ccccn3)ccc2n1-c1cccc(F)c1 | 0.0347% |
| COc1ccc(-c2noc(-c3cccc(OCC(=O)NC(C)C)c3)n2)cc1 | -0.296% |
| Cc1cccc(C)c1NS(=O)(=O)c1ccc(N2CCCC2=O)cc1 | -8.71% |
| Cc1nc2ccccc2c(=O)n1CC(=O)N1CCCc2ccccc21 | 4.34% |
| COc1cc(O)sc1C=Nc1ccc(Oc2ccccc2)cc1 | 9.93% |
| Oc1cccc2nc3c(O)cccc3nc12 | 96.1% (active) |
| CCn1nccc1C1CCCN1C(=O)Nc1ccc(Cl)cc1 (centres undefined) | 1.51% |
| Cn1c(=O)n(CCCO)c(=O)c2c1nc1n2CCCN1c1ccccc1 | 9.32% |
| O=C(NCc1ccccc1)c1nc[nH]c1C(=O)NCc1cccc(C(F)(F)F)c1 | -0.00262% |
| O=C(C1CC1)N1CCc2cc(S(=O)(=O)NCCCN3CCN(Cc4ccccc4)CC3)ccc21 | -6.1% |
| Cc1ccc(S(=O)(=O)N2C(=O)CCC2C(=O)N2CCCC2)cc1C (centres undefined) | -4.46% |
| CCOc1ccccc1CNC(=O)CCn1c(-c2ccc(F)cc2)cc(C(C)=O)c1C | -2.37% |
| CC(=O)O[C@H]1C[C@@]23COC(=O)/C=C(\C)CCOC(=O)/C=C/C=C\C(=O)O[C@@H]4C[C@@H](O[C@@H]2C=C1C)[C@@]1(CO1)[C@]43C | -0.539% |
| COc1c(O)c2c3c(c1O)C(=O)[C@@]1(O)C(=C3C(C)=CC2=O)O[C@@H](C)C1(C)C | 37.6% (active) |
| N#Cc1ccc(NC(=O)COC(=O)c2ccc3ccccc3n2)cc1 | -197% |
| O=C(NCCc1ccc(F)cc1)c1ccc(S(=O)(=O)Nc2ccccc2F)cc1 | 13.4% |
| CNc1nc2c(c(=O)n1-c1ccccc1)CN(C(=O)c1ccc3ccccc3c1)CC2 | 1.41% |
| COc1cc(Cl)c(NC(=O)c2cc(-c3ccccn3)n[nH]2)c(OC)c1 | 47.4% (active) |
| COc1ccccc1Cc1cnc(C2CCCN(C(=O)c3ccnc(C)n3)C2)o1 (centres undefined) | -2.9% |
| O=C(CCc1csc(NC(=O)c2ccc(=O)[nH]c2)n1)NCCc1c[nH]c2ccccc12 | 36.5% (active) |
| O=C1C(O)=C(c2ccc(O)c(O)c2)C(=O)C(O)=C1c1ccccc1 | 57.3% (active) |

| SMILES | inhibition |
| --- | --- |
| CCN1CCN(C(=O)c2cccn2Cc2noc(-c3ccc(C)cc3)n2)CC1 | -1.85% |
| c1ccc(-c2nc3c4ccccc4nc(NC4CCCC4)n3n2)cc1 | -4.03% |
| CC(=O)Nc1ccc(-n2cnc(C(=O)N3CCN(c4ccc(C)cc4)CC3)c2)nc1 | 13.8% |
| CCNC(=O)c1cccc(Nc2c(-c3ccc(Cl)cc3)nc3cnccn23)c1 | -21.3% |
| COC(=O)c1cccc(Oc2nc(OC)nc(OC)n2)c1 | -1.33% |
| COc1ccc(NC(=O)CCN2C(=O)c3cccnc3Sc3ccccc32)cc1 | 0.608% |
| O=C(CN(C(=O)c1ccccc1)C1CCCCC1)Nc1nc(-c2ccccc2)cs1 | 11.1% |
| COc1cccc(-c2nnc(-c3ccccc3NS(=O)(=O)c3ccc(C)cc3)o2)c1 | 15.5% |
| COCCn1c(=O)[nH]c2cc(C(=O)N3CCC(Cc4ccccc4)CC3)ccc2c1=O | 2.53% |
| O=C(c1ccc(OC2CCN(C(=O)C3CCC3)CC2)nc1)N1CCOCC1 | -14.4% |
| Cc1ccc(C)c(S(=O)(=O)Nc2ccc(C(=O)NCc3ccc(F)cc3)cc2)c1 | -4.3% |
| O=C(Cn1cnc2ccccc21)N1CCCc2ccccc21 | -1.89% |
| OCc1cc2c([nH]c3ccccc32)c([C@@H](O)CO)n1 | -4.94% |
| C/C=C(\Cl)C1=CC(=O)[C@]23C[C@H]2[C@@]2(C)CO[C@@]1(O)[C@@]3(O)O2 | 68.6% (active) |
| Cc1noc(C)c1COc1cccc(C(=O)NC(C)c2cc3ccccc3o2)c1 (centres undefined) | 1.56% |
| Cc1nc(SCC(=O)Nc2cc(Cl)cc(Cl)c2)c2oc3ccccc3c2n1 | -0.843% |
| O=C1CN(C(=O)c2cccc3ccccc23)C(c2ccc(F)cc2)c2cc(Br)ccc2N1 (centres undefined) | 2.94% |
| O=C(c1ccc(Br)o1)N(Cc1cccc(F)c1)c1ccccn1 | 12.8% |
| CN(c1ccccc1)c1nc(=O)n(CC(=O)Nc2ccc3c(c2)OCCO3)c2ccccc12 | 54% (active) |
| COc1ccc(NC(=O)c2cc(CN3CCOCC3)on2)cc1 | -3.06% |
| O=S(=O)(c1ccccc1F)N1CCCn2nnc(COCC3CC3)c2C1 | 0.743% |
| CN(C(=O)c1ccc(S(=O)(=O)N2CCOCC2)cc1)c1nnc(C23CC4CC(CC(C4)C2)C3)s1 | 5.76% |
| O=C(NCC1CC1)c1ccc2c(c1)nc1n2CCN(Cc2ccccn2)C1=O | -18.5% |

| SMILES | inhibition |
| --- | --- |
| Cc1nc(-c2cccc(S(=O)(=O)Nc3ccccc3C)c2)no1 | -1.13% |
| CCOc1ccccc1NC(=O)Cc1cccs1 | 43.3% (active) |
| COc1ccc(C(=O)CC(c2ccc(Cl)cc2)S(=O)(=O)c2ccccc2)cc1 (centres undefined) | 4.59% |
| O=C(C1CCCN(S(=O)(=O)N2CCOCC2)C1)N1CCN(Cc2ccccc2)CC1 (centres undefined) | -0.311% |
| Nc1nc(COC(=O)c2ccoc2)nc(Nc2ccccc2)n1 | -3.92% |
| CN(C)C(CNC(=O)c1ccccc1Br)Cc1ccccc1 (centres undefined) | 14.4% |
| Fc1ccc(-n2cc(-c3ccccc3)c3c(NCc4ccco4)ncnc32)cc1 | -3.63% |
| Cc1ccn2cc(-c3ccc(NS(=O)(=O)c4cc(C)c(C)cc4C)cc3)nc2n1 | -32.9% |
| CCCC(=O)N1CCC(c2cc(=O)[nH]c(-c3ccccn3)n2)C1 (centres undefined) | -51.9% |
| Cc1ccc2[nH]c3c(=O)n(Cc4ccccn4)cnc3c2c1 | 48.9% (active) |
| CC(CCc1ccccc1)NC(=O)c1cc2cc(Oc3ccccc3)ccc2[nH]1 (centres undefined) | 32.3% (active) |
| C=CCn1c(N2CCC(C(=O)NCC(C)O)CC2)nc2ccccc21 (centres undefined) | 9.39% |
| O=C(Nc1ccc(F)cc1F)c1cnn2c3c(cnc12)CCCCC3 | -3.64% |
| Cc1cccc(C2=NC3(CCN(CC(=O)Nc4ccccc4C)CC3)NC2=O)c1 | -42.3% |
| O=C(CCCC1=NS(=O)(=O)c2ccccc2N1)Nc1ccc(C(=O)O)cc1 | 25.1% |
| O=C(NCc1ccc2c(c1)OCO2)c1ccc(CS(=O)c2ccc(Cl)cc2)o1 (centres undefined) | -0.0116% |
| CCN1CCN(C2=Nc3c(Cl)cc(Cl)c4cccc2c34)CC1 | -158% |
| CCOc1ccc2nc(NC(=O)CN3CCC(C(N)=O)CC3)sc2c1 | -0.089% |
| Cc1ccc2cc(CNc3ccccc3)c(=O)n(CC(=O)Nc3ccccc3C)c2c1 | 84.2% (active) |
| O=C(Cc1c[nH]c2ccccc12)N1CCc2cc(-c3ccno3)ccc21 | -26.7% |
